PubChem BioAssay
Results with a measured potency or affinity are listed apart. Results filed as inconclusive are left out. Calls of active or inactive are those of the source. The rule behind the calls is not given here.

assay: general cell-killing toxicity readout – plate reader, dry powder samples, cytotoxicity control for PAX8 inhibitor project, dose response (AID 743021); details: cell line, non-specific cytotoxicity counter-screen; series mostly up to 35 µM; activity change, negative = cytotoxicity: at the top concentration

SMILES | activity change, negative = cytotoxicity
C[C@H]1CCCCO[C@H](CN(C)C(=O)C2CCCCC2)[C@@H](C)CN([C@@H](C)CO)C(=O)c2cc(NC(=O)Nc3ccc(F)cc3)ccc2O1 | 17.6% (inactive)
C[C@@H]1CN([C@H](C)CO)C(=O)c2cc(NC(=O)Nc3ccc(C(F)(F)F)cc3)ccc2O[C@@H](C)CCCCO[C@@H]1CN(C)C(=O)c1ccccc1 | -12.8% (inactive)
Cc1nc(SCC(=O)Nc2nc3ccccc3s2)c(C#N)c(C)c1C | -21.6% (inactive)
CC(=O)Nc1ccc(S(=O)(=O)c2ccnc3cc(Cl)ccc23)cc1 | 21.8% (inactive)
C[C@H](CO)N1C[C@H](C)[C@@H](CN(C)C(=O)C2CCCCC2)OCCCC[C@H](C)Oc2ccc(NS(=O)(=O)c3ccc(Cl)cc3)cc2C1=O | -8.96% (inactive)
Cc1ccc(S(=O)(=O)N(C)C[C@@H]2Oc3cc(C#Cc4ccncc4)ccc3S(=O)(=O)N([C@H](C)CO)C[C@H]2C)cc1 | 2.94% (inactive)
CN1c2ccc(-c3ccccc3)cc2[C@H]2[C@H](CCN2C(=O)NC2CCCCC2)[C@@H]1CO | -4.26% (inactive)
O=C(/C=C/c1ccccc1)Nc1cccc(C(=O)O)c1 | 1.47% (inactive)
C[C@@H]1CN([C@H](C)CO)C(=O)c2cc(NC(=O)NC3CCCCC3)ccc2O[C@@H](C)CCCCO[C@H]1CN(C)Cc1ccc(C(F)(F)F)cc1 | -32.4% (inactive)
Cc1cc(NC(=O)CCCS(=O)(=O)c2nc(-c3cccs3)cc(C(F)(F)F)n2)no1 | 31.6% [at 16 µM] (inactive)
COc1ccc(S(=O)(=O)Nc2ccc3c(c2)CC(=O)N([C@@H](C)CO)C[C@@H](C)[C@@H](CN(C)Cc2ccc(-c4ccccc4)cc2)O3)cc1 | -21.7% (inactive)
